Measured values: PubChem BioAssay (Tox21)
Records with an inconclusive call do not appear. Activity calls are given as the source filed them. Unless noted, calls come from the whole dose curve; as a rule, active = well fitted curve in the direction sought with a large enough effect in the repeat runs; inconclusive = weak or mixed curves; inactive = no such curve, though single readings can be large; an effect the other way counts as inactive or inconclusive.

Tests used:
[1] = qHTS assay for small molecule agonists of the p53 signaling pathway (AID 651631; calls by dose curve; note: nearly all actives have a fitted effect of over 15% in size; note: potency is the fitted concentration of half-maximal effect)
Summary of the method: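 HCT-116 cells carrying a stable p53 response element–beta-lactamase reporter were plated, rested 5 h at 37 °C, then exposed to compound in DMSO for 16 h at 37 °C; reporter activity was read as FRET substrate fluorescence after 2 h at room temperature.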

[2] = qHTS assay for small molecules that induce genotoxicity in human embryonic kidney cells expressing luciferase-tagged ATAD5 (AID 651632); note: nearly all actives have a fitted effect of over 15% in size
Summary of the method: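 Luminescence read-out: after 16 hr compound exposure at 37C, ATAD5-luciferase HEK293T cells received Amplite, 30 min RT, then CCD imaging. A rise in signal marks genotoxic stress.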

[3] = qHTS assay for small molecule agonists of the p53 signaling pathway - cell viability (AID 651633; calls by dose curve; note: nearly all actives have a fitted effect of over 30% in size; note: potency is the fitted concentration of half-maximal effect)
Summary of the method: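 Viability counter-read: CellTiter-Glo luminescence (30 min, room temperature) in the same p53RE-bla plates. These plates had been exposed to compounds for 16 h at 37 C.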

[4] = qHTS assay for small molecules that induce genotoxicity in human embryonic kidney cells expressing luciferase-tagged ATAD5 - cell viability (AID 651634; calls by dose curve; note: nearly all actives have a fitted effect of over 25% in size)
Summary of the method: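 HEK293T ATAD5-luc cells, 2,000/well; compound 15.5 hr, 37C/5% CO2; CellTiter-Fluor 30 min, 37C; fluorescence read.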

[5] = qHTS assay for small molecule disruptors of the mitochondrial membrane potential - cell viability (AID 720634; calls by dose curve;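 note: human HepG2 liver cancer cells; series mostly up to about 83 µM; nearly all actives have a fitted effect of over 20% in size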)
Summary of the method: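 Luminescence from CellTiter-Glo (ATP content) gave viability in HepG2 cells, read in the same wells as the MMP dye assay after 1 hr compound exposure at 37 C.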

[6] = qHTS assay for small molecule disruptors of the mitochondrial membrane potential (AID 720635); note: potency is the fitted concentration of half-maximal effect
Summary of the method: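 Mitochondrial membrane potential tracked with Mito-MPS dye, red aggregates (ex 540/em 590 nm) against green monomers (ex 490/em 535 nm). Compound treatment 1 hr at 37C, dye 30 min in HepG2.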

[7] = qHTS assay to test for compound auto fluorescence at 590 nm (red) in HepG2 cells (AID 720674)
Summary of the method: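 We screened compounds on adherent HepG2 cells, incubating them for an hour at 37 C in 5% CO2 before reading emission at 590 nm under 540 nm excitation; values reflect equivalence to Rose Bengal sodium fluorescence.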

[8] = qHTS assay to test for compound auto fluorescence at 535 nm (green) in HepG2 cells (AID 720675)
[9] = qHTS assay to test for compound auto fluorescence at 460 nm (blue) in HEK293 cells (AID 720678)
Summary of the method: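 After cell attachment (4-5 hr, 37C), compounds were pinned onto HEK293 monolayers in 10% dialyzed FBS medium. The blue channel (405/460 nm) was read following overnight culture. Equivalency was calculated against triamterene.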

[10] = qHTS assay to test for compound auto fluorescence at 590 nm (red) in HEK293 cells (AID 720679)
Summary of the method: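 Plates of HEK293 cells (10% dialyzed FBS) are treated with 23 nL compound or DMSO vehicle after a 4-5 hr attachment period, incubated overnight at 37C, and read for red fluorescence at 540/590nm.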

[11] = qHTS assay to test for compound auto fluorescence at 535 nm (green) in HEK293 cells (AID 720680)
[12] = qHTS assay to test for compound auto fluorescence at 460 nm (blue) in HEK293 cell free culture (AID 720681)
Summary of the method: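 Blue fluorescence (Ex 405/Em 460 nm, triamterene-equivalent) was read immediately after pin transfer of compound or DMSO into medium (DMEM, 10% FBS) without cells.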

[13] = qHTS assay to test for compound auto fluorescence at 535 nm (green) in HEK293 cell free culture (AID 720682)
Summary of the method: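 Read-out: 485/535 nm fluorescence intensity, calibrated against fluorescein. Medium only (DMEM + 10% FBS, no cells); test compound or DMSO vehicle added by pintool before plate reading.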

[14] = qHTS assay to test for compound auto fluorescence at 590 nm (red) in HEK293 cell free culture (AID 720683)
Summary of the method: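 Red-channel autofluorescence of compounds in culture medium (DMEM, 10% FBS), no cells, measured at 540/590 nm. Rose Bengal sodium is the reference fluorophore for equivalence.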

[15] = qHTS assay to test for compound auto fluorescence at 590 nm (red) in HepG2 cell free culture (AID 720684)
Summary of the method: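 Cell-free; medium MEM + 10% FBS; compound or DMSO added by pintool; read Ex 540/Em 590 nm; Rose Bengal sodium as red reference fluorophore.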

[16] = qHTS assay to test for compound auto fluorescence at 460 nm (blue) in HepG2 cell free culture (AID 720685)
Summary of the method: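 Cell-free plates of MEM plus 10% FBS received 23 nL compound or DMSO vehicle; blue-channel (405/460 nm) intensity scored against triamterene as reference fluorophore.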

[17] = qHTS assay to test for compound auto fluorescence at 535 nm (green) in HepG2 cell free culture (AID 720686)
[18] = qHTS assay to test for compound auto fluorescence at 460 nm (blue) in HepG2 cells (AID 720687)
Summary of the method: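 Blue-channel autofluorescence (Ex/Em 405/460 nm, triamterene-equivalent) was measured after 1 hr compound exposure at 37 C, 5% CO2. Cells were HepG2, plated overnight at 37 C in MEM plus 10% FBS.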

[19] = target: Glucocorticoid receptor (Homo sapiens) (UniProt P04150); assay: qHTS assay to identify small molecule agonists of the glucocorticoid receptor (GR) signaling pathway (AID 720691; active = well fitted activation curve with a large enough effect in the signal ratio in the repeat runs, not every such curve was filed as active; the % refers to the signal ratio)
Chain of Glucocorticoid receptor (Homo sapiens) (P04150 whole entry, looked up): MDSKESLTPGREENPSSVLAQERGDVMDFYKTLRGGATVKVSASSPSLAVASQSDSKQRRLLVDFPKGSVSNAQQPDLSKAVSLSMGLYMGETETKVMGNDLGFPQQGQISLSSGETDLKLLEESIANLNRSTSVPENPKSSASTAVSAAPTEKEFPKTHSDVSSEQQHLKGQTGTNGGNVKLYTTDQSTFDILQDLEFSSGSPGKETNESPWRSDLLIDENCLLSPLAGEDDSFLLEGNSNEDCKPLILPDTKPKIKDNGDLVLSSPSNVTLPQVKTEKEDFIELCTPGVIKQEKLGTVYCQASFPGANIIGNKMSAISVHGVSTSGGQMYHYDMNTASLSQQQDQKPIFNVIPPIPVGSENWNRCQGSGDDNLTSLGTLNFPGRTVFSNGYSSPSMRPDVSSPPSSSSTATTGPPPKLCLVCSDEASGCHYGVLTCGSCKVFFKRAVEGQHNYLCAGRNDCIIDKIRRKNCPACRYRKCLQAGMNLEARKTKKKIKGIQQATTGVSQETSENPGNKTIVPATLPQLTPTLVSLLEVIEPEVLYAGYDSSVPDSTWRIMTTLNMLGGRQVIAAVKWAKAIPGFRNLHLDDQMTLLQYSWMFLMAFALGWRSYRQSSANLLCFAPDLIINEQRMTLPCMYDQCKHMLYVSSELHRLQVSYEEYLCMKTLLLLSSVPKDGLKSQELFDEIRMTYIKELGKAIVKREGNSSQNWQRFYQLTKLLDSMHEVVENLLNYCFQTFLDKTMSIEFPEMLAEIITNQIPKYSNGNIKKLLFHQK
Summary of the method: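 HeLa GR-bla reporter line; cells pre-incubated 4 h, compound in DMSO 18 h at 37 C; LiveBLAzer B/G FRET substrate 2 h RT; fluorescence intensity read-out.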

[20] = target: Glucocorticoid receptor (Homo sapiens) (UniProt P04150); assay: qHTS assay to identify small molecule antagonists of the glucocorticoid receptor (GR) signaling pathway (AID 720692; active = well fitted inhibition curve with a large enough effect in the signal ratio in the repeat runs, not every such curve was filed as active; the % refers to the signal ratio)
Summary of the method: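 Read-out: beta-lactamase FRET substrate fluorescence, 2 h at room temperature, in HeLa cells stably carrying a GRE-driven bla reporter. Compounds were co-incubated with 5 nM dexamethasone agonist (final) for 18 h at 37 C.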
% is set by controls: 0 for no effect and ±100 for the full control effect.

CC1=Nc2ccccc2C1(C)C
inactive: Potency [1] | Potency [2] | Potency [3] | Potency [4] | Potency [5] | Potency [6] | Potency [7] | Potency [8] | Potency [9] | Potency [10] | Potency [11] | Potency [12] | Potency [13] | Potency [14] | Potency [15] | Potency [16] | Potency [17] | Potency [18] | Potency [19]

CC(=O)OCC=C(C)C
inactive: Potency [1] | Potency [2] | Potency [3] | Potency [4] | Potency [5] | Potency [6] | Potency [7] | Potency [8] | Potency [9] | Potency [10] | Potency [11] | Potency [12] | Potency [13] | Potency [14] | Potency [15] | Potency [16] | Potency [17] | Potency [19]

O=C(Oc1ccccc1)Oc1ccccc1
inactive: Potency [1] | Potency [2] | Potency [3] | Potency [4] | Potency [5] | Potency [6] | Potency [7] | Potency [8] | Potency [10] | Potency [11] | Potency [12] | Potency [13] | Potency [14] | Potency [15] | Potency [16] | Potency [17] | Potency [18]

O=C(O)[C@H](O)[C@@H](O)[C@H](O[C@@H]1O[C@H](CO)[C@H](O)[C@H](O)[C@H]1O)[C@H](O)CO
inactive: Potency [1] | Potency [2] | Potency [3] | Potency [4] | Potency [5] | Potency [6] | fluorescence, % of fluorescein control [8] 0.0584% [at 18.6 µM] | fluorescence, % of triamterene [9] 0.228% [at 18.6 µM] | fluorescence, % of fluorescent control [10] 0.434% [at 18.6 µM] | fluorescence, % of fluorescein [11] -0.0275% [at 18.6 µM] | fluorescence, % of fluorescent control [12] -0.0747% [at 18.6 µM] | activity change [13] -0.0154% [at 18.6 µM, active compounds read high] | fluorescence, % of fluorescent control [14] -0.292% [at 18.6 µM] | fluorescence, % of Rose Bengal [15] 0.117% [at 18.6 µM] | fluorescence, % of fluorescent control [16] 0.0634% [at 18.6 µM] | fluorescence, % of fluorescein control [17] -0.112% [at 18.6 µM] | Potency [19] | Potency [20]

O=c1[nH]c(=O)n([C@H]2C[C@H](O)[C@@H](CO)O2)cc1F
inactive: Potency [2] | Potency [4] | Potency [5] | Potency [6] | Potency [7] | Potency [8] | Potency [9] | Potency [10] | Potency [11] | Potency [12] | Potency [13] | Potency [14] | Potency [15] | Potency [16] | Potency [17] | Potency [18] | Potency [20]
active: Potency [1] 944 nM | Potency [3] 211 nM

O=C(/C=C/c1ccc(O)c(O)c1)O[C@@H](C(=O)O)[C@@H](OC(=O)/C=C/c1ccc(O)c(O)c1)C(=O)O
inactive: Potency [1] | Potency [2] | Potency [3] | Potency [4] | Potency [5] | Potency [6] | Potency [7] | Potency [8] | Potency [10] | Potency [11] | Potency [13] | Potency [14] | Potency [15] | Potency [16] | Potency [17] | Potency [18] | Potency [19] | Potency [20]

CC(C)(C)NSc1nc2ccccc2s1
inactive: Potency [1] | Potency [2] | Potency [3] | Potency [4] | Potency [5] | Potency [8] | Potency [9] | Potency [10] | Potency [11] | Potency [12] | Potency [13] | Potency [15] | Potency [16] | Potency [17] | Potency [18] | Potency [19]
active: Potency [6] 24800 nM

CC/C=C\CCCCCO
inactive: Potency [1] | Potency [2] | Potency [3] | Potency [4] | Potency [5] | Potency [6] | Potency [7] | Potency [8] | Potency [10] | Potency [11] | Potency [12] | Potency [13] | Potency [14] | Potency [15] | Potency [16] | Potency [17] | Potency [18] | Potency [19] | Potency [20]

COCCOc1cc2cc(C(=O)NC3CCN(C(C)C)CC3)n(CC(=O)Nc3ccc(Cl)cn3)c2cn1
inactive: Potency [1] | Potency [2] | Potency [3] | Potency [4] | Potency [5] | Potency [6] | Potency [7] | Potency [8] | Potency [9] | Potency [10] | Potency [11] | Potency [12] | Potency [13] | Potency [15] | Potency [16] | Potency [17] | Potency [19] | Potency [20]

CCC(CC)C(C)CCOC(C)=O (stereo not drawn)
inactive: Potency [1] | Potency [2] | Potency [3] | Potency [4] | Potency [5] | Potency [6] | Potency [8] | Potency [9] | Potency [10] | Potency [11] | Potency [12] | Potency [13] | Potency [14] | Potency [15] | Potency [16] | Potency [17] | Potency [18]

COC(=O)c1ccccc1C
inactive: Potency [1] | Potency [2] | Potency [3] | Potency [4] | Potency [5] | Potency [7] | Potency [8] | Potency [9] | Potency [10] | Potency [11] | Potency [12] | Potency [13] | Potency [14] | Potency [15] | Potency [16] | Potency [17] | Potency [18] | Potency [19] | Potency [20]

NC(=O)c1cccc([N+](=O)[O-])c1
inactive: Potency [1] | Potency [2] | Potency [3] | Potency [4] | Potency [5] | Potency [7] | Potency [8] | Potency [10] | Potency [11] | Potency [12] | Potency [13] | Potency [14] | Potency [15] | Potency [16] | Potency [17] | Potency [18] | Potency [19] | Potency [20]

CC(CO)Oc1ccccc1 (stereo not drawn)
inactive: Potency [1] | Potency [2] | Potency [3] | Potency [4] | Potency [5] | Potency [8] | Potency [9] | Potency [10] | Potency [11] | Potency [12] | Potency [13] | Potency [14] | Potency [15] | Potency [16] | Potency [17] | Potency [18] | Potency [19] | Potency [20]

CCCCCC(C)OC(=O)COc1ccc(Cl)c2cccnc12 (stereo not drawn)
inactive: Potency [1] | Potency [2] | Potency [3] | Potency [4] | Potency [5] | Potency [7] | Potency [8] | Potency [9] | Potency [10] | Potency [11] | Potency [12] | Potency [13] | Potency [14] | Potency [15] | Potency [16] | Potency [17] | Potency [18] | Potency [19]
